# Source: ChEMBL document CHEMBL4513146, “CO-ADD screening of Karazin Kharkiv National University (Ukraine) compounds”
# Potency and affinity values are given separately.
# Assays:
# Klebsiella pneumoniae = conditions: Concentration 32 ug.mL-1;; ASSAY_TEST Inhibition of Bacterial Growth; detection method Absorption (OD600); MEDIA CAMHB; plate type 384well; NBS; CORNING #3640; time 18 hr
# Candida albicans = conditions: Concentration 32 ug.mL-1; ASSAY_TEST Inhibition of Fungal Growth; detection method Absorption (OD530)
# Cryptococcus neoformans = conditions: Concentration 32 ug.mL-1; ASSAY_TEST Inhibition of Fungal Growth; detection method Resazurin; Absorption (OD600-OD570); plate type 384well; NBS; CORNING #3640
Compound,Inhibition (Klebsiella pneumoniae) [%],Inhibition (Candida albicans) [%],Inhibition (Cryptococcus neoformans) [%]
COc1ccc(-n2ccn3c(=O)n(Cc4ccccc4Cl)nc3c2=O)cc1Cl,3.5,1.04,0.74
COc1cc(OC)c(NC(=O)Cn2nc3c(Oc4ccc(C)cc4)nccn3c2=O)cc1Cl,2,2.42,-3.76
Cc1nnc2c(SCC(=O)Nc3ccc(F)cc3F)nc3ccccc3n12,16.48,0.69,-22.98
Cc1cc(C)cc(NC(=O)Cn2nc3ccc(-c4ccc(C)c(C)c4)nn3c2=O)c1,5.54,21.88,-18.49
COc1cccc(-n2ccn3c(SCC(=O)N4CCN(c5ccccc5F)CC4)nnc3c2=O)c1,17.26,0.16,-10.18
COc1ccc(CCn2c(=O)c3sccc3n3c(=O)n(Cc4ccccc4Cl)nc23)cc1OC,5.53,-1.24,-27.91
Cn1c(=O)c2ccc(C(=O)NC3CCCCC3)cc2n2c(=O)n(CC#N)nc12,3.72,1.15,-18.77
O=C(CSc1nnc2c(=O)n(-c3ccc(F)c(F)c3)ccn12)c1c[nH]c2ccccc12,5.97,22.97,-8.04
COc1cccc(-n2ccn3c(SCc4cccc(C(F)(F)F)c4)nnc3c2=O)c1,-17.2,12.49,-6.54
COC(=O)c1ccc(NC(=O)Cn2nc3c(Oc4ccccc4)nccn3c2=O)cc1,-0.72,3.86,-10.09
Cc1ccc(C)c(NC(=O)Cn2nc3ccc(-c4ccccc4)nn3c2=O)c1,5.6,1.64,-11.25
COc1cc(NC(=O)C(C)Sc2nnc3c(=O)n(-c4ccc(C)c(C)c4)ccn23)cc(OC)c1 (stereo not drawn),1.23,2.85,-8.2
O=C(Cn1nc2nc(Nc3ccc(F)cc3)ccn2c1=O)Nc1ccc(F)cc1,8.54,3.4,-2.56
O=C(CCc1nnc2c(N3CCCCC3)nc3ccccc3n12)NCCc1ccc(Cl)cc1,17.22,2.39,-25.04
CCCc1nnc2c(=O)n(CC(=O)Nc3ccc4c(c3)OCCO4)c3ccccc3n12,-1.14,4.16,-31.27
Cc1cccc(NC(=O)CSc2nnc3c4cc(-c5ccccc5)nn4ccn23)c1C,7.23,5.25,-12.53

Compound,Inhibition (Klebsiella pneumoniae) [%],Inhibition (Candida albicans) [%],Inhibition (Cryptococcus neoformans) [%]
COc1ccc(CNC(=O)CSc2nnc3c4cc(-c5ccc(OC)cc5)nn4ccn23)cc1,-0.91,1.93,-6.67
CC1CCN(C(=O)Cn2nc3n(Cc4ccco4)c(=O)c4sccc4n3c2=O)CC1,6.19,0.21,-13.38
O=c1n(Cc2cccc(C(F)(F)F)c2)nc2ccc(S(=O)(=O)N3CCCCC3)cn12,10.15,0.06,-10.55
CCOC(=O)c1ccc(NC(=O)Cn2nc3c(N4CCOCC4)nccn3c2=O)cc1,11.56,3.03,-14.12
CCCCc1ccc(NC(=O)Cn2c(=O)c3nnc(C(C)C)n3c3ccccc32)cc1,18.09,-0.74,-30.75
O=C(Cn1nc2c(Oc3ccccc3)nccn2c1=O)Nc1ccc(F)cc1F,0.94,-1.91,-7.74
Cc1ccc(Oc2nccn3c(=O)n(CC(=O)Nc4ccc(F)cc4F)nc23)cc1,1.97,0.56,-6.68
COc1ccc(NC(=O)Cn2nc3ccc(-c4ccccc4)nn3c2=O)cc1Cl,-6.25,19.43,-3.35
Cc1ccc(-c2cc3c4nn(CC(=O)Nc5ccc(F)cc5Cl)c(=O)n4ccn3n2)cc1,2.7,1.88,-28.25
Cc1cc(C)cc(N(Cc2cc(C)ccc2C)S(=O)(=O)c2cccn3c(C)nnc23)c1,4.69,1.02,-8.76
COC(=O)c1sccc1NC(=O)Cn1nc2c(Oc3ccccc3)nc3ccccc3n2c1=O,10.72,1.3,-16.14
O=C(Cn1nc2c(SC3CCCCC3)nccn2c1=O)Nc1cccc(Br)c1,-4.59,26.25,-20.18
COc1ccc(NC(=O)CSc2nnc3c(=O)n(-c4ccccc4OC)ccn23)cc1Cl,12.69,3.75,-12.03
CCOc1ccc(-n2ccn3c(SC(C)C(=O)Nc4ccc5c(c4)OCCO5)nnc3c2=O)cc1 (stereo not drawn),14.39,0.98,-16.53
CSc1cccc(NC(=O)Cn2nc3c(SC4CCCCC4)nccn3c2=O)c1,1.73,-2.6,-1.74
